Source: PubChem BioAssay (National Center for Advancing Translational Sciences (NCATS))
Rows were chosen to be rich in hits. Some 19% of all compounds tested hit in one or more screens of this group.
IL1B secr inh – inhibitors of inflammasome signaling (IL-1 beta secretion). THP-1 LPS/ATP IL-1B secretion, AlphaLISA, 16 h; active compounds read low. AID 743279. hit rate 4.7% among 360,000. activity change, % at 57.5 µM; in the data active = activity change below about -50%; inconclusive = mostly about -30% to -49%
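THP-1 cells pretreated 1 hr with compounds (up to 57.5 uM final), then stimulated with LPS (250 ng/mL final) plus ATP (1.25 mM final); secreted IL-1B measured by AlphaLISA after 16 hr, decreased signal indicating inhibition.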
TDP1 cell CPT – DT40-hTDP1 cell growth loss with CPT | chicken DT40 Tdp1-/-;hTDP1 cells + 20 nM CPT, ATP luminescence, 48 h | Potency, µM (top dose mostly 46.2 µM), for the others: top-dose activity change, negative = growth inhibition, actives largely listed as inhibitors | hit rate 12% among 420,000 | AID 686979; also: potency is read from the fitted curve at half-maximal effect; nearly all actives have a fitted effect of over 55% in size
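Chicken DT40 Tdp1-/- cells complemented with human TDP1, 400 cells/well, exposed to compounds plus 20 nM camptothecin for at least 48 h at 37 C; viability read as ATP content by CellTiter-Glo luminescence.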
HT1080-NT tox – kills 2HG-producing HT-1080-NT fibrosarcoma cells. hit rate 1.6% among 360,000. AID 686970. Potency, µM (highest dose often 46.1 µM), for the others: at the top dose activity, negative = less viability, usual class: cytotoxic. HT-1080-NT fibrosarcoma viability, CellTiter-Glo ATP luminescence, 48 h;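 also: NT is the 2HG producing partner of a matched IDH1 knockdown line; potency is read from the fitted curve at half-maximal effect; 0% = DMSO-treated cells and -100% = media-only wells without cells; nearly all actives have a fitted effect of over 55% in size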
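HT-1080-NT; 750 cells/well; 5% FBS RPMI; 48 h compound, 37 degrees C; CellTiter-Glo luminescence; curve fitting and curve-class assignment.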
DT40 TDP1 no CPT – qHTS for Inhibitors of human tyrosyl-DNA phosphodiesterase 1 (TDP1): qHTS in cells in absence of CPT; DT40 Tdp1-/- hTDP1 cells, no CPT, ATP luminescence, 48 h; Potency, µM (top dose mostly 46.2 µM), for the others: top-dose activity change, negative = growth inhibition, hits mostly inhibitors; hit rate 15% among 420,000; AID 686978, 2013; also: potency is read from the fitted curve at half-maximal effect; nearly all actives have a fitted effect of over 55% in size
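Compound effects on proliferation are scored in DT40 Tdp1-/-;hTDP1 cells in the absence of CPT. ATP levels (CellTiter-Glo luminescence) are recorded after a ≥48 hr, 37 °C incubation.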
HT1080 IDH1KD tx – kills HT-1080 cells with IDH1 knockdown; hit rate 2% among 360,000; Potency, µM (doses to about 46.1 µM), inactives show top-dose activity, negative = toxicity, hits mostly cytotoxic; HT-1080 IDH1 knockdown viability, ATP luminescence, 48 h;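 also: potency is read from the fitted curve at half-maximal effect; 0% = DMSO wells and -100% = cell-free medium wells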
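Assay cells: HT-1080 with IDH1 knockdown, 750 per well, RPMI/5% FBS. Exposure: 48 h at 37 °C following 2 h pre-incubation. Read: CellTiter-Glo luminescence; fitted concentration-response, curve class assigned.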
ELG1 DNA repair – blocks ELG1-dependent DNA repair in HEK293T cells; HEK293T ELG1-luciferase reporter, luminescence, 16 h; DNA damage induced by 5-fluorouridine; Potency, µM (titrated, usually from 46.1 µM), for inactives: top-dose activity change, negative = inhibition, actives largely listed as inhibitors; hit rate 2.3% among 330,000; also: potency is read from the fitted curve at half-maximal effect; nearly all actives have a fitted effect of over 55% in size
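Luminescence from the luciferase reporter, measured 30 min after ONE-Glo reagent at room temperature, was the read-out. Beforehand, 2,000 cells per well were exposed for 16 hr at 37 °C to 5-fluorouridine together with compound or vehicle.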
Active calls of the source: *. Unless noted, calls follow the shape of the dose curve; as a rule, active = well fitted curve in the direction sought with a large enough effect; inconclusive = small, poorly fitted or top-dose-only effect, or another doubt; inactive = no such curve, though single readings can be large; an effect the other way counts as inactive or inconclusive. Unless noted, % is scaled to controls: 0 for no effect and ±100 for the full control effect.

`CNCc1nc2ccccc2[nH]1` gave IL1B secr inh 17.6, TDP1 cell CPT -16.8%, HT1080-NT tox 0.9%, DT40 TDP1 no CPT 15.0%, HT1080 IDH1KD tx 0.3% and ELG1 DNA repair 0.3%.
C=C(C)C1CC=C(C)/C(=N/NC(=O)c2ccc(NC(=O)c3cccc(C)c3)cc2)C1 (stereo unspecified) was read as IL1B secr inh -20.5, TDP1 cell CPT inconclusive, HT1080-NT tox 12.3%, DT40 TDP1 no CPT 18.4µM*, HT1080 IDH1KD tx 14.9% and ELG1 DNA repair inconclusive.
Cc1cccc(C)c1NC(=O)N1CCC(C(N)=O)(N2CCCCC2)CC1 was read as TDP1 cell CPT -1.4% and DT40 TDP1 no CPT 2.2%.
`CC(=O)Nc1cncc(-c2cccc(C(=O)NCCN(C)C)c2)n1` gave IL1B secr inh 3.9, TDP1 cell CPT -0.3%, HT1080-NT tox 7.4%, DT40 TDP1 no CPT -13.0% and HT1080 IDH1KD tx 15.4%.
COCC(=O)N1CCC2(CC1)CN(C(=O)Nc1ccccc1)C2 was read as TDP1 cell CPT 15.2% and DT40 TDP1 no CPT -4.3%.
`CCOC(=O)N1CCN(C(=S)NC(=O)c2ccc(Br)cc2)CC1` gave IL1B secr inh inconclusive, TDP1 cell CPT inconclusive, HT1080-NT tox -4.6%, DT40 TDP1 no CPT 13µM*, HT1080 IDH1KD tx -15.3% and ELG1 DNA repair -18.1%.
For Cc1cc(C)c2oc(C(=O)Nc3nc4ccc(Cl)cc4s3)cc(=O)c2c1 the results were TDP1 cell CPT 9.2% and DT40 TDP1 no CPT 6.8%.
Screening CC(=O)c1cccc(NC(=O)c2sc3nc4n(c(=O)c3c2C)CCCC4)c1 returned IL1B secr inh -16.1, TDP1 cell CPT inconclusive, HT1080-NT tox 9.5%, DT40 TDP1 no CPT -4.6%, HT1080 IDH1KD tx 11.8% and ELG1 DNA repair 0.0%.
Screening CN(CC(=O)Nc1ccc(S(=O)(=O)N2CCCC2)cc1)Cc1ccc(Cl)cc1Cl returned IL1B secr inh 9.6, TDP1 cell CPT 18.4µM*, HT1080-NT tox -13.6%, DT40 TDP1 no CPT inconclusive, HT1080 IDH1KD tx -13.8% and ELG1 DNA repair inconclusive.
Screening COc1ccc(Cl)cc1NC(=O)CN(C)CC(=O)Nc1cc(OC)c(OC)c(OC)c1 returned IL1B secr inh 0.0, TDP1 cell CPT 5.8µM*, HT1080-NT tox 11.6µM*, DT40 TDP1 no CPT 4.11µM*, HT1080 IDH1KD tx 8.2µM* and ELG1 DNA repair 18.3µM*.
CCOC(=O)Cc1csc(N/N=C\c2ccc(N(C)C)cc2)n1 was read as IL1B secr inh -10.3, TDP1 cell CPT -14.6%, HT1080-NT tox 5.4%, DT40 TDP1 no CPT -22.9%, HT1080 IDH1KD tx 1.9% and ELG1 DNA repair inconclusive.
Cc1ccc(Nc2cc(C(=O)NCc3cccs3)c3ccccc3n2)c(C)c1 was read as TDP1 cell CPT inconclusive and DT40 TDP1 no CPT -25.2%.
For Nc1nc2ccccc2cc1C(=O)NCCCCc1ccccc1 the results were IL1B secr inh 52.0, TDP1 cell CPT 2.06µM*, HT1080-NT tox inconclusive, DT40 TDP1 no CPT 1.64µM* and HT1080 IDH1KD tx inconclusive.
O=C(/C=C/Sc1ccc(C(F)(F)F)cn1)c1ccccc1 was read as IL1B secr inh inconclusive, TDP1 cell CPT 2.91µM*, HT1080-NT tox -1.6%, DT40 TDP1 no CPT 2.31µM*, HT1080 IDH1KD tx 4.7% and ELG1 DNA repair 21.1%.
Screening O=C(Cc1ccccc1)N1CCCC1c1ccccc1 (stereo unspecified) returned IL1B secr inh 32.3, TDP1 cell CPT 16.4µM*, HT1080-NT tox 0.6%, DT40 TDP1 no CPT inconclusive, HT1080 IDH1KD tx 0.8% and ELG1 DNA repair -5.6%.
For CCc1ccc(C(=O)c2cncc(Br)c2)cc1 the results were IL1B secr inh -16.7, TDP1 cell CPT 10.3µM*, HT1080-NT tox 1.0%, DT40 TDP1 no CPT 8.2µM* and HT1080 IDH1KD tx 3.7%.
Screening O=C(Cn1cnnn1)NCc1ccccc1 returned IL1B secr inh 6.5, TDP1 cell CPT 12.5%, HT1080-NT tox 4.3%, DT40 TDP1 no CPT -9.7%, HT1080 IDH1KD tx 9.6% and ELG1 DNA repair 8.6%.
For COc1cccc2c1O/C(=N\O)C(C(=O)Nc1ccc(C)cc1)C2 (stereo unspecified) the results were IL1B secr inh 0.0, TDP1 cell CPT 5.8µM*, HT1080-NT tox inconclusive, DT40 TDP1 no CPT 5.17µM*, HT1080 IDH1KD tx 14.6µM* and ELG1 DNA repair -23.6%.
`C/C(CC(=O)Nc1ccc2c(c1)OCCO2)=N\NC(=O)COc1ccc(Cl)c(C)c1` gave IL1B secr inh 22.3, TDP1 cell CPT -5.7%, HT1080-NT tox -1.1%, DT40 TDP1 no CPT -18.9%, HT1080 IDH1KD tx 10.0% and ELG1 DNA repair 8.8%.
O=C(Nc1ccc(OCC(F)(F)C(F)F)c(C(F)(F)F)c1)c1ccccc1O was read as IL1B secr inh inconclusive, TDP1 cell CPT inconclusive, HT1080-NT tox 16.4µM*, DT40 TDP1 no CPT 18.4µM*, HT1080 IDH1KD tx 13µM* and ELG1 DNA repair inconclusive.
Screening Cc1nn(Cc2ccc(C(=O)N3CCOCC3)o2)c(C)c1Br returned IL1B secr inh -14.6, TDP1 cell CPT -27.9%, HT1080-NT tox -2.0%, DT40 TDP1 no CPT inconclusive, HT1080 IDH1KD tx -2.2% and ELG1 DNA repair -8.4%.
`O=C(Nc1cccc(C(=O)Nc2ccc(Br)cc2)c1)c1ccccc1` gave IL1B secr inh -4.7, TDP1 cell CPT inconclusive, HT1080-NT tox -1.9%, DT40 TDP1 no CPT 11.6µM*, HT1080 IDH1KD tx -15.4% and ELG1 DNA repair inconclusive.
For NCC(c1ccc(Cl)cc1Cl)c1c[nH]c2ccccc12 (stereo unspecified) the results were IL1B secr inh -87.6*, TDP1 cell CPT 18.4µM*, HT1080-NT tox inconclusive, DT40 TDP1 no CPT 23.1µM*, HT1080 IDH1KD tx inconclusive and ELG1 DNA repair -11.0%.
Screening FC(F)(F)c1cccc(OCC2CNC(=S)O2)c1 (stereo unspecified) returned IL1B secr inh 17.1, TDP1 cell CPT -5.0%, HT1080-NT tox -5.4%, DT40 TDP1 no CPT -14.2%, HT1080 IDH1KD tx -0.2% and ELG1 DNA repair -8.0%.
`COc1ccc(-c2csc(NC(=O)CSc3ccc(Br)cc3)n2)c(OC)c1` gave IL1B secr inh -1.1, TDP1 cell CPT 18.4µM*, HT1080-NT tox -3.4%, DT40 TDP1 no CPT 16.4µM*, HT1080 IDH1KD tx -4.1% and ELG1 DNA repair -10.2%.
Cc1ccsc1/C=N/NC(=O)Cc1cccn1C was read as IL1B secr inh -8.6, TDP1 cell CPT -2.5%, HT1080-NT tox 11.8%, DT40 TDP1 no CPT -7.8%, HT1080 IDH1KD tx 19.2% and ELG1 DNA repair 9.1%.
Screening Cc1cccc(-n2c(N)c(C(=O)NCCN3CCOCC3)c3nc4ccccc4nc32)c1 returned IL1B secr inh -64.2*, TDP1 cell CPT inconclusive, HT1080-NT tox inconclusive, DT40 TDP1 no CPT 18.4µM*, HT1080 IDH1KD tx inconclusive and ELG1 DNA repair inconclusive.
